Drawing on PubChem BioAssay AID651814 (National Center for Advancing Translational Sciences (NCATS), 2012), this text covers max response and Potency for 23 compounds.

Where “and” joins values, the source holds several entries; their conditions need not be identical. Identical values can stand only once. Screen size: about 2,100 compounds; about 590 (28%) were called active. Inconclusive results (about 42%) are left out. The call rests on the fitted dose curve; in most records, active means well fitted inhibition curve with a large enough effect; inconclusive means small, poorly fitted or top-dose-only effect; inactive means flat fitted curve, though single readings scatter. The list shows a part of the results.
Potency means the concentration at half of the fitted maximal effect.

DNA dC->dU-editing enzyme APOBEC-3F (Homo sapiens), sequence (Q8IUX4 whole entry, looked up): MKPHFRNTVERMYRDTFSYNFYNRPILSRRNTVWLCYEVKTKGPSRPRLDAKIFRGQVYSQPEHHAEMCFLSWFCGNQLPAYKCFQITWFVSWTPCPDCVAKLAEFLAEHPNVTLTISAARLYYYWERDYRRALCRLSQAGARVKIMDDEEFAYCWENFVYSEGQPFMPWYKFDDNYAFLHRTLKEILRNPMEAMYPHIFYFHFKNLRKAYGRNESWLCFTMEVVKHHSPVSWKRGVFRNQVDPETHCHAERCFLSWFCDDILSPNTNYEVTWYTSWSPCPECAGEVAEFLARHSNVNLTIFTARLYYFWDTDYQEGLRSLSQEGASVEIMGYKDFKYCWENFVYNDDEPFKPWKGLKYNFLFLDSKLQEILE

The test deals with DNA dC->dU-editing enzyme APOBEC-3F (Homo sapiens) (UniProt Q8IUX4). Description: qHTS for inhibitors of Vif-A3F interactions: Cherry picks. Further: nearly all actives have a fitted effect of over 70% in size.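 On max response: % of control where 0% means no effect; active compounds raise eYFP fluorescence by blocking Vif-driven A3F loss.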 As to conditions: HeLa A3F-eYFP + Vif (tagged APOBEC3F with the HIV-1 protein that degrades it), eYFP fluorescence, 24 h. The method in brief:
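Read-out: yellow fluorescence (ex 488 nm, em 500-530 nm) by laser-scanning cytometer after 24 h compound exposure, several concentrations, at 37 deg C. Cells: HeLa line stably co-expressing Vif and C-terminally eYFP-tagged A3F; MG132 served as positive control.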
Background: In qHTS, concentration-response curves come from the screen itself.
As for `CCCCn1c(N)c(N(CCC(C)C)C(=O)c2ccc([N+](=O)[O-])o2)c(=O)[nH]c1=O`, the max response was 0.229% (inactive).

In the case of `CN(C)c1ccc(/C=C/c2ccnc3ccccc23)c(N)c1`, the Potency was 7.31 µM (active). For the compound `O=C(OC12CC3CC(CC(C3)C1)C2)c1ccc(NCc2cc(O)ccc2O)cc1`, the max response was -13.8% (inactive).

For `CC1(C)Cc2ccccc2C2CC(O)C(=O)N21` (stereo not drawn), the max response is -21.2% (inactive). As to `COc1cc2nc(/C=C/c3ccc(N(C)C)cc3)sc2cc1SC`, the Potency is 20.6 µM (active).

Consider `Cc1cc(C)nc(Nc2n[nH]c(COc3cccc4ccccc34)n2)n1`, for which the max response was -15.5% (inactive). As to `N#Cc1cccn1-c1nccc(-c2cccs2)n1`, the Potency is 12.5 µM (active). Same read-out and setting: the figure for `CCN(Cc1ccccc1)c1ccc(/C=C/c2nccc3ccccc23)cc1` is 20.6 µM (active); for `Cc1nc(C)c(C(=O)OCC(=O)Nc2ccccc2SCC#N)s1` it is 15.8 µM (active). Consider `CN(C)S(=O)(=O)c1ccc(N2CCCC2)c(C(=O)N2CCN(S(=O)(=O)c3ccc(F)c(F)c3)CC2)c1`, for which the max response was 3.41% (inactive).

For the compound `C=C(C(=O)c1ccccc1)C(C)C(=C)C(=O)c1ccccc1`, the Potency is 12.5 µM (active). The same measure, in the same setting: the figure for `C[n+]1cc(C(=O)N2CCCCC2)ccc1/C=C/c1c[nH]c2ccccc12` is 14 µM (active); for `Cc1cccc(NC(=O)/C=C/c2ccc([N+](=O)[O-])s2)c1` it is 3.26 µM (active). Regarding `Nc1c(C(=O)O)sc2nc(-c3ccc(F)cc3)cc(-c3ccccc3)c12`, the max response is -11.4% (inactive). Consider `COc1ccc(-c2csc(NC(=S)NC(=O)/C=C/c3ccco3)n2)cc1Br`, for which the Potency was 7.04 µM (active). The same measure, in the same setting: the figure for `COc1cccc(N2CCN(Cc3nc4scc(-c5ccccc5)c4c(=O)[nH]3)CC2)c1` is 17.7 µM (active); for `COc1cc(/C=C2\COC/C(=C\c3ccc(O)c(OC)c3)C2=O)ccc1O` it is 14 µM (active).

As for `COC(=O)C1=COC(C)C2CN3CCc4c([nH]c5cc(OC)c(OC)cc45)C3CC12` (stereo not drawn), the max response is -8.29% (inactive). On the same count and under the same terms, the value for `COC(=O)c1cc(NC(=O)c2ccccc2)c(=O)oc1/C=C/Nc1ccc(Oc2ccccc2)cc1` was -22% (inactive). Still for that read-out and setting: the figure for `COc1cc(/C=C2\C(=N)N3N=CSC3=NC2=O)cc(Br)c1OC(=O)c1ccco1` is 5.77% (inactive). Still for that read-out and setting: the value for `CCCCOc1ccc(-c2nnn(CC(=O)NCc3ccco3)n2)cc1` was -20.9% (inactive).

With `C=C1C(=O)O[C@@H]2[C@H]1[C@@H](OC(=O)/C(C)=C/C)C/C(C)=C\C(=O)/C=C(\C)[C@@H]2O`, the max response was -29.6% (inactive). Turning to `Nc1nc2n[nH]nc2c(=O)[nH]1`, the Potency is 6.51 µM (active) and 3.53 µM (active).
